# Source: the supplement of paper PMC4466140
# Legend:
# Test in all cases: SPOT peptide array binding signal intensity (averaged, normalized) (arbitrary units (background-subtracted, floor 0; scale differs between SH3 domains)); higher = stronger binding of the SH3 domain to the peptide
# AgAbp1 = biological target: AgAbp1
# How it was run: (§1)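 Spot intensities were captured after detection with anti-GST antibody, an HRP-linked anti-mouse secondary and luminol, and quantified with Genespotter. The probes were GST-fused SH3 domains from four yeast species, produced in E. coli BL21(DE3), purified on glutathione Sepharose and incubated at 10 μg/ml overnight at 4°C on cellulose-bound synthetic 15-mer peptides with cysteines replaced by serines. Binding signal is the normalized, background-subtracted spot intensity averaged over replicates, and its arbitrary units differ between domains.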
# AgBbc1 = biological target: AgBbc1
# How it was run: as §1
# AgBem1-D1 = biological target: AgBem1-D1
# How it was run: as §1
# AgBzz1-D1 = biological target: AgBzz1-D1
# How it was run: as §1
# AgBzz1-D2 = biological target: AgBzz1-D2
# How it was run: as §1
# AgCyk3 = biological target: AgCyk3
# How it was run: as §1
# AgFus1 = biological target: AgFus1
# How it was run: as §1
# AgHof1 = biological target: AgHof1
# How it was run: as §1
# AgHse1 = biological target: AgHse1
# How it was run: as §1
# AgLsb1 = biological target: AgLsb1
# How it was run: as §1
# AgLsb4 = biological target: AgLsb4
# How it was run: as §1
# AgMyo5 = biological target: AgMyo5
# How it was run: as §1
# AgNbp2 = biological target: AgNbp2
# How it was run: as §1
# AgRvs167 = biological target: AgRvs167
# How it was run: as §1
# AgSho1 = biological target: AgSho1
# How it was run: as §1
# AgSla1-D1-D2 = biological target: AgSla1-D1-D2
# How it was run: as §1
# AgSla1-D3 = biological target: AgSla1-D3
# How it was run: as §1
# CaAbp1-D1 = biological target: CaAbp1-D1
# How it was run: as §1
# CaAbp1-D2 = biological target: CaAbp1-D2
# How it was run: as §1
# CaBbc1 = biological target: CaBbc1
# How it was run: as §1
# CaBem1-D1 = biological target: CaBem1-D1
# How it was run: as §1
# CaBzz1-D1 = biological target: CaBzz1-D1
# How it was run: as §1
# CaBzz1-D2 = biological target: CaBzz1-D2
# How it was run: as §1
# CaCyk3 = biological target: CaCyk3
# How it was run: as §1
# CaFus1 = biological target: CaFus1
# How it was run: as §1
# CaHof1 = biological target: CaHof1
# How it was run: as §1
# CaHse1 = biological target: CaHse1
# How it was run: as §1
# CaLsb1 = biological target: CaLsb1
# How it was run: as §1
# CaLsb4 = biological target: CaLsb4
# How it was run: as §1
# CaMyo5 = biological target: CaMyo5
# How it was run: as §1
# CaNbp2 = biological target: CaNbp2
# How it was run: as §1
# CaRvs167 = biological target: CaRvs167
# How it was run: as §1
# CaRvs167-3 = biological target: CaRvs167-3
# How it was run: as §1
# CaSho1 = biological target: CaSho1
# How it was run: as §1
# CaSla1-D1-D2 = biological target: CaSla1-D1-D2
# How it was run: as §1
# CaSla1-D3 = biological target: CaSla1-D3
# How it was run: as §1
# ScAbp1 = biological target: ScAbp1
# How it was run: as §1
binder,measurement,setting,value
TEVPIPRRPPPPQAA,SPOT peptide array binding signal intensity,AgAbp1,≤ 0
same,SPOT peptide array binding signal intensity,AgBbc1,130
same,SPOT peptide array binding signal intensity,AgBem1-D1,≤ 0
same,SPOT peptide array binding signal intensity,AgBzz1-D1,8
same,SPOT peptide array binding signal intensity,AgBzz1-D2,7.5
same,SPOT peptide array binding signal intensity,AgCyk3,≤ 0
same,SPOT peptide array binding signal intensity,AgFus1,≤ 0
same,SPOT peptide array binding signal intensity,AgHof1,≤ 0
same,SPOT peptide array binding signal intensity,AgHse1,≤ 0
same,SPOT peptide array binding signal intensity,AgLsb1,≤ 0
same,SPOT peptide array binding signal intensity,AgLsb4,23.5
same,SPOT peptide array binding signal intensity,AgMyo5,938
same,SPOT peptide array binding signal intensity,AgNbp2,≤ 0
same,SPOT peptide array binding signal intensity,AgRvs167,2.33
same,SPOT peptide array binding signal intensity,AgSho1,≤ 0
same,SPOT peptide array binding signal intensity,AgSla1-D1-D2,≤ 0
same,SPOT peptide array binding signal intensity,AgSla1-D3,1
same,SPOT peptide array binding signal intensity,CaAbp1-D1,≤ 0
same,SPOT peptide array binding signal intensity,CaAbp1-D2,≤ 0
same,SPOT peptide array binding signal intensity,CaBbc1,768
same,SPOT peptide array binding signal intensity,CaBem1-D1,≤ 0
same,SPOT peptide array binding signal intensity,CaBzz1-D1,32
same,SPOT peptide array binding signal intensity,CaBzz1-D2,≤ 0
same,SPOT peptide array binding signal intensity,CaCyk3,20
same,SPOT peptide array binding signal intensity,CaFus1,≤ 0
same,SPOT peptide array binding signal intensity,CaHof1,1
same,SPOT peptide array binding signal intensity,CaHse1,≤ 0
same,SPOT peptide array binding signal intensity,CaLsb1,0.5
same,SPOT peptide array binding signal intensity,CaLsb4,210
same,SPOT peptide array binding signal intensity,CaMyo5,1
same,SPOT peptide array binding signal intensity,CaNbp2,204
same,SPOT peptide array binding signal intensity,CaRvs167,≤ 0
same,SPOT peptide array binding signal intensity,CaRvs167-3,2.75
same,SPOT peptide array binding signal intensity,CaSho1,≤ 0
same,SPOT peptide array binding signal intensity,CaSla1-D1-D2,≤ 0
same,SPOT peptide array binding signal intensity,CaSla1-D3,0.5
same,SPOT peptide array binding signal intensity,ScAbp1,≤ 0
